Data taken from PubChem BioAssay AID1986 (Sanford-Burnham Center for Chemical Genomics, 2009).
The campaign covered roughly 290,000 compounds. About 890 (0.31%) were called active. Cut-off read from the data, not from the text of the source: active = inhibition mostly above about 52% (no sharp cut-off); inactive = mostly below about 76%. The list comes from a sample in which actives are over-represented; it also holds similar structures and randomly drawn compounds.

Assay: cell-free HIV fusion peptide-binding blockers – biochemical, uHTS, fluorescence dequenching, primary screen (AID 1986)
Conditions: 30 min, stronger effect = higher value
[1] = measured here: repeat confirmation average inhibition, at 18.6 µM

Structure (SMILES)	inhibition (at 20 µM)	inhibition [1] [%]
Cc1ccc(O)c(C(=O)c2cc(C#N)c(=O)n(-c3nccs3)c2)c1	143% (inactive)	–
CCOc1ccc(C(Nc2cccnc2)c2cc(Cl)c3cccnc3c2O)cc1 (stereo not given)	17.1% (inactive)	–
N=c1c(S(=O)(=O)c2ccc(Cl)cc2)cc2c(=O)n3ccccc3nc2n1CCc1ccccc1	84.1% (active)	74.9
CCOC(Cn1c(SCc2cc(C(C)=O)ccc2OC)nc2ccccc2c1=O)OCC	3.3% (inactive)	–
CCOC(=O)/C(C#N)=C/c1ccc(-c2ccsc2C(=O)OC)o1	61.4% (active)	–
CCCOc1ccc2c(CC)cc(=O)oc2c1C	-0.2% (inactive)	–
O=C(CCN1C(=O)/C(=C/c2ccc(Cl)cc2)SC1=S)Nc1cccc(C(=O)O)c1	62.4% (inactive)	2.3
O=C(O)Cn1cc(/C=N/NC(=O)c2cc3cc(Br)ccc3o2)c2ccccc21	29.5% (inactive)	–
O=C(O)c1cc(-c2ccco2)nc2cc3ccccc3cc12	35.7% (inactive)	–
Cc1ccc2[nH]cc(/C=C/c3cc[n+](C)cc3)c2c1	160% (inactive)	–
O=C(Nc1ccccc1)c1ccc(NCCc2ccccc2)c([N+](=O)[O-])c1	147% (inactive)	–
CCOC(=O)c1c(O)c2ccccc2oc1=O	-0.2% (inactive)	–
O=C(Nc1cc(C(=O)N2CCCC2)ccc1N1CCCC1)c1ccccc1F	2.6% (inactive)	–
COc1ccccc1N1C(=O)c2cccc3c(N(C)CCO)ccc(c23)C1=O	64% (active)	61.6
Cc1nc2c(C(=O)NCCc3ccccc3Cl)c[nH]n2c(=O)c1Cl	56.9% (active)	–
Cc1cc(C)n(C(=O)c2ccc(Cl)c(F)c2F)n1	-0.2% (inactive)	–
COc1ccc(CC(NC(C)=O)C(=O)N2CCN(C(=O)N(C(C)C)C(C)C)CC2)cc1 (stereo not given)	-0.1% (inactive)	–
O=C1c2cccc3c(N4CCCCC4)ccc(c23)C(=O)N1CCO	-0.2% (inactive)	–
Nc1ccc(Cc2ccc(N)c(C(=O)O)c2)cc1C(=O)O	5.8% (inactive)	–
C[n+]1ccc(/C=C/c2c[nH]c3ccccc23)cc1	82.6% (active)	–
COc1cc(C(=O)NCC(=O)N/N=C(/C)c2cccs2)cc(OC)c1OC	-1.2% (inactive)	–
Cc1cc(Nc2ccccc2)n(C(=O)c2ccccc2)n1	-3% (inactive)	–
Cc1cc(C)c(NC(=O)CCCSc2nnc(N)s2)c(C)c1	-0.5% (inactive)	–

Structure (SMILES)	inhibition (at 20 µM)	inhibition [1] [%]
COc1ccc(Br)cc1/C=c1\sc2nc(-c3ccco3)nn2c1=O	56.1% (active)	–
COc1cc(/C=C2\C(=O)ON=C2c2ccccc2)cc(Br)c1O	63.3% (active)	106
Cc1c(OC(C)C(=O)NCCCN2CCCC2=O)ccc2c3c(c(=O)oc12)CCCC3 (stereo not given)	-2.1% (inactive)	–
CS(=O)(=O)C1=NSC2=NC(=O)/C(=C\c3ccc(OC(=O)c4ccco4)cc3)C(=N)N21	47.4% (inactive)	–
COc1cc(C(=O)NS(=O)(=O)c2ccccc2C)ccc1Cc1cn(C)c2ccc(NC(=O)OC3CCCC3)cc12	55.9% (active)	–
O=C(CN(Cc1ccc(F)cc1)C(=O)CNS(=O)(=O)c1ccc(F)cc1)NCc1ccco1	1.3% (inactive)	–
COc1ccc(CN(CC(=O)NC2CCCC2)C(=O)CN2C(=O)COc3ccccc32)cc1	0.4% (inactive)	–
COc1ccc(N=C2NC(=O)/C(=C/c3ccco3)S2)cc1	9.7% (inactive)	–
COC(=O)C1=NN(c2ccccc2)C2C(=O)N(c3ccccc3OC)C(=O)C12 (stereo not given)	1.2% (inactive)	–
Oc1c(Br)cc(/C=N/n2c(-c3ccccc3)n[nH]c2=S)cc1Br	64.4% (inactive)	15.2
CC(C)C(C(=O)O)N1C(=O)/C(=C/C=C/c2ccco2)SC1=S (stereo not given)	76.1% (inactive)	36.6
CC(C)CNC(=O)c1cccc(NC(=O)CCc2ccccc2)c1	0.2% (inactive)	–
Cc1cc(-n2nc3ccccc3n2)c(O)c([N+](=O)[O-])c1	0.3% (inactive)	–
COc1ccc(C(=O)Nc2cccc(/C=C(\CCC(=O)O)c3nc4ccccc4s3)c2)cc1	59.2% (active)	–
CCOC(=O)C1=C(C)NC(=O)NC1c1ccc(OCC(=O)OC)c(OC)c1 (stereo not given)	-0.4% (inactive)	–
COc1ccccc1C(=O)Nc1ccccn1	0.9% (inactive)	–
Cn1c(N=Nc2ccccc2)nc2ccccc21	101% (active)	–
O=C(/C=C/Nc1cccc(F)c1)c1ccco1	1.5% (inactive)	–
CCCN1CCc2c(sc(NC(=S)NC(=O)c3ccccc3)c2C#N)C1	78.4% (active)	–
COC(=O)c1ccc(OCC2c3cc(OC)c(OC)cc3CCN2C(=O)c2ccco2)cc1 (stereo not given)	-1.1% (inactive)	–
O=C(CCl)Nc1nc(-c2ccco2)c(-c2ccco2)s1	64.5% (active)	–
COc1ccc(C2C(C(=O)N3CCN(c4ccccn4)CC3)CCC(=O)N2c2ccc(OC)cc2)cc1 (stereo not given)	-2.1% (inactive)	–
CN(C)CCNc1oc(-c2ccccc2F)nc1C#N	0.5% (inactive)	–

Structure (SMILES)	inhibition (at 20 µM)	inhibition [1] [%]
Nc1nnc(CC(=O)N/N=C/c2cc([N+](=O)[O-])cc(Br)c2O)s1	61.2% (active)	–
CS(=O)(=O)Nc1ccc(C(=O)Nc2ccc3c(c2)OCO3)cc1	-0.8% (inactive)	–
COc1ccc(CC(=O)Nc2cc(C)c3c(=O)oc4ccccc4c3n2)cc1	-0.2% (inactive)	–
COc1ccc(NC(=O)c2ccsc2NC(C)=O)cc1	-0.1% (inactive)	–
COc1ccc(-c2cc(C(F)(F)F)c(C#N)c(SCC(=O)O)n2)cc1	2.9% (inactive)	–
COc1ccccc1OCCNC(=O)C1CCCCC1	-0.2% (inactive)	–
COc1ccccc1NC(=O)CCCc1nc(-c2ccc(OC)c(OC)c2)no1	-1% (inactive)	–
COc1ccc(C)cc1S(=O)(=O)NC1CCCCCC1	-1.6% (inactive)	–
COc1cc(/C=C(\C#N)C(=O)c2c(C)[nH]c3ccccc23)cc(OC)c1OC	-1.7% (inactive)	–
COC(=O)c1ccc(C(=O)OC)c(=O)[nH]1	-0.4% (inactive)	–
COc1ccc(NC(=O)/C(C#N)=C/C=C/c2ccco2)cc1	80.7% (active)	–
COc1ccc2[nH]cc(/C=C/c3cc[n+](C)cc3)c2c1	18.3% (inactive)	–
Cc1cc(C)c(NC(=O)CSc2nc3ncc(Cl)cc3[nH]2)c(C)c1	2.2% (inactive)	–
COc1ccc(/C=C/c2cccc[n+]2C)c(O)c1	2.7% (inactive)	–
O=C(O)c1cccc(N2C(=O)/C(=C/c3ccc(SCc4ccc(Cl)cc4)o3)SC2=S)c1	63% (active)	–
O=C(CN1CCC(Cc2ccccc2)CC1)N1CCc2ccccc2C1	0.8% (inactive)	–
COc1ccc(C(=O)C2CCCN(C(=O)c3csc(C(C)=O)c3)C2)c(C)c1 (stereo not given)	1.4% (inactive)	–
CCN=C1S/C(=C\c2ccc(-c3cccc(C(=O)O)c3)o2)C(=O)N1CC	42% (inactive)	–
O=C(O)c1ccccc1N/N=C/c1c(Sc2nnnn2-c2ccccc2)nc2ccccn2c1=O	80.8% (active)	54.8
NC1=NC[C@H](CC2CCCCC2)N1CCc1cc(C(F)(F)F)cc(C(F)(F)F)c1	0.6% (inactive)	–
O=C1/C(=C\c2ccco2)SC(=S)N1C1CCS(=O)(=O)C1 (stereo not given)	40.7% (inactive)	–
N#C/C(=C/c1ccc(-c2cc(C(=O)O)cc(C(=O)O)c2)o1)c1nc2ccccc2s1	92.9% (active)	–
Cc1ccc(/C(N)=N/OC(=O)c2cccc(Cn3cc(C(F)(F)F)ccc3=O)c2)cc1	-0.3% (inactive)	–

Structure (SMILES)	inhibition (at 20 µM)	inhibition [1] [%]
Cn1c(COc2ccccc2)nnc1SCC(=O)NCc1ccccc1	-0.1% (inactive)	–
COc1cc(/C=C2/C(=N)N3C(=NC2=O)SN=C3S(C)(=O)=O)ccc1OC(=O)c1ccco1	58.3% (inactive)	49.7
CC1=C(C#N)c2nc(N)c(C#N)c(C)c2/C1=C\c1ccc(OCC(=O)O)c(Cl)c1	28% (inactive)	–
CN1CCN(C(=O)CCN2C(=O)c3ccccc3C2=O)CC1	-0.4% (inactive)	–
O=S(=O)([N-]c1nc2ccccc2nc1-[n+]1ccc(Cc2ccccc2)cc1)c1ccc(Br)s1	12.8% (inactive)	–
O=S1(=O)C=CC(c2ccccc2)C1 (stereo not given)	0.2% (inactive)	–
O=C(O)c1ccc(-n2c(O)c(C=C3N=c4ccccc4=N3)sc2=S)cc1	33.3% (inactive)	–
N#Cc1c(C(F)(F)F)cc(-c2ccccc2)nc1SCCN1CCOCC1	2.6% (inactive)	–
CCCCN1C(=O)/C(=C/C=C2\Oc3ccccc3N2CC)SC1=S	149% (inactive)	–
Cc1cc(C)nc(SCc2nc(N)nc(-c3ccccc3O)n2)n1	-1.6% (inactive)	–
Cc1ccc(N(CC(=O)NCc2ccccc2Cl)S(=O)(=O)c2cccs2)cc1	0.6% (inactive)	–
NC(=S)Nc1cc2ccccc2c2ccccc12	-2.7% (inactive)	–
CCC1(CC)Cc2ccccc2C(=C(C#N)C#N)N1	0.7% (inactive)	–
Cc1ccc(Nc2c(-c3ccccn3)nc3cc(C)ccn23)cc1	0.3% (inactive)	–
COc1cc(/C=N\Nc2ccc([N+](=O)[O-])cc2)ccc1OCC(=O)Nc1ccc(C)c(C)c1	27.8% (inactive)	–
O=C(O)/C=C/c1ccc([N+](=O)[O-])o1	5.1% (inactive)	–
O=C(O)CC(C(=O)O)N1C(=O)/C(=C/c2ccc(-c3nc4ccccc4s3)o2)SC1=S (stereo not given)	99% (active)	66.9
COc1ccccc1N1C(C)=CC(=C(C#N)c2nc3ccccc3s2)C=C1C	26.5% (inactive)	–
O=C1NC(=S)S/C1=C\c1ccc(SCc2ccccc2)o1	72.3% (inactive)	15.9
Cc1ccc(-c2c(C#N)c(N)n(-c3ccccc3)c(=O)c2C#N)cc1	-0.6% (inactive)	–
CN(C)[C@@H]1C(=O)C(C(N)=O)=C(O)[C@@]2(O)C(=O)C3=C(O)c4c(O)ccc(Cl)c4[C@@H](O)[C@H]3C[C@@H]12	58.4% (active)	–
